The full list was thinned out, with hits kept by preference.
Giardia FBPA inh = inhibitors of Giardia lamblia fructose-1,6-bisphosphate aldolase; 0.71% of 290,000 active; Potency, µM (series often up to 59.6 µM), for inactives: at the highest dose activity, negative = inhibition, actives largely listed as inhibitors; purified Giardia FBPA; AID 2451; A8B2U2; also: potency is read from the fitted curve at half-maximal effect; % is scaled to controls: 0 for no effect and ±100 for the full control effect; nearly all actives have a fitted effect of over 55% in size
Target sequence (A8B2U2 whole entry, looked up): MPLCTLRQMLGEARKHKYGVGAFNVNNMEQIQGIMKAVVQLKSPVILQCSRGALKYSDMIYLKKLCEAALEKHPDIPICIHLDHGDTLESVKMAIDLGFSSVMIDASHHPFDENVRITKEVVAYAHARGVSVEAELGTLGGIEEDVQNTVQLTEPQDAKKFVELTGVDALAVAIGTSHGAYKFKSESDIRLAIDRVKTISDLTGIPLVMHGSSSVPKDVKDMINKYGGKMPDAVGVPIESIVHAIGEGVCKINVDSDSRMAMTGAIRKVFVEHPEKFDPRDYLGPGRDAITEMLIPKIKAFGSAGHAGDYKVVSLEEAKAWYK
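40 nM FBPA preincubated 10 min at RT with compound (up to 57.5 uM final), then substrate plus GAPDH/TPI/NAD/arsenate coupling and diaphorase/resazurin added. Fluorescence read after 20 min at RT, 525/598 nm.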
CHX counter = counter-screen for Shiga toxin inhibitors: cycloheximide protein synthesis inhibition. cell reporter, cycloheximide protein synthesis inhibition counterscreen. max response, %. 12% of 300,000 active; in the data active = max response mostly above about 13%, no sharp cut-off; inactive = mostly below about 14%; also: read at 38.3 µM for the half of the compounds with a filed dose; 0% is about no effect
Tb PYK inh = blocks Trypanosoma brucei pyruvate kinase; Q57TT1; TbPYK enzyme, Kinase-Glo Plus ATP luminescence, 45 min; Potency, µM (doses to about 76.8 µM), inactives show at the highest dose activity, negative = inhibition, actives largely listed as inhibitors; 0.12% of 410,000 active; AID 624173; also: potency is read from the fitted curve at half-maximal effect; % is scaled to controls: 0 for no effect and ±100 for the full control effect; nearly all actives have a fitted effect of over 50% in size
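TbPYK + substrate in 50 mM TEA pH 7.2, 100 mM KCl, 10 mM MgCl2, 0.05% BSA, 0.01% Tween-20; cpd pinned; ADP 130 uM final; 45 min RT; Kinase-Glo Plus 10 min; luminescence endpoint.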
RE007 growth inh = less growth of the S. pombe RE007 Vpr strain | S. pombe RE007 Vpr strain, BacTiter-Glo ATP luminescence, 24 h | Potency, µM (titrated, usually from 92.2 µM), without a hit: top-dose activity change, negative = less growth, hits mostly inhibitors | 0.21% of 360,000 active | AID 651644; active = well fitted falling curve with a large enough effect; inconclusive = small, poorly fitted or top-dose-only effect; inactive = no such curve, though single readings can be large or run the other way; also: potency is read from the fitted curve at half-maximal effect; % is scaled to controls: 0 for no effect and ±100 for the full control effect; nearly all actives have a fitted effect of over 50% in size
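Fission yeast strain RE007, carrying one chromosomally integrated HIV-1 vpr copy, was seeded at OD 0.01 in PMG+AL medium with 23 nL pinned compound. After 24 h at 30 °C and 99% humidity, viability was read by BacTiter-Glo luminescence.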
Shiga toxin inh = Shiga toxin inhibition. AID 2315. Vero cells, Shiga toxin protein synthesis inhibition reporter. 9.2% of 290,000 active. inhibition, % at 38.7 µM; in the data active = inhibition mostly above about 28%, no sharp cut-off; inactive = mostly below about 43%; also: 0% is about no effect
LmPK inhibitor = inhibitors of Leishmania mexicana pyruvate kinase; Q27686; purified LmPK, Kinase-Glo ATP luminescence, 1 h; Potency, µM (titrated, usually from 57.5 µM), for the others: top-dose activity change, negative = inhibition, actives largely listed as inhibitors; 0.37% of 290,000 active; AID 1721; also: potency is read from the fitted curve at half-maximal effect; % is scaled to controls: 0 for no effect and ±100 for the full control effect
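Kinase-Glo luminescence read after 1 h RT reaction of 0.1 nM LmPK with 0.5 mM PEP and 0.1 mM ADP. Activity scaled between uninhibited and enzyme-free controls.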
Starred values were filed as active, the others as inactive; ? = inconclusive; · = no result shown; [ ] = remark or other dose. Unless noted, calls follow the shape of the dose curve; as a rule, active = well fitted curve in the direction sought with a large enough effect; inconclusive = small, poorly fitted or top-dose-only effect, or another doubt; inactive = no such curve, though single readings can be large; an effect the other way counts as inactive or inconclusive.

SMILES	Giardia FBPA inh	CHX counter	Tb PYK inh	RE007 growth inh	Shiga toxin inh	LmPK inhibitor
CCCCCCCCCCC(C)=O	8%	-5	·	·	-6	·
Cc1ccc(NC(=O)C(=O)c2ccc(C)cc2)cc1	-2%	57*	-1%	-12%	67	-5%
O=C(C=Cc1ccccn1)c1ccccc1	·	·	4%	25µM*	·	·
O=C(CCSc1ccccc1)NC1CCCC1	0%	28*	2%	7%	42	-8%
O=C(/C=C/c1ccccc1)OCc1ccccc1	·	·	6%	·	·	·
Cc1ccc(-c2cc(C(=O)N/N=C/c3ccco3)[nH]n2)cc1	-1%	19	2%	24%	33	0%
O=C(NCC(c1ccco1)N1CCN(c2ccccc2F)CC1)OCc1ccccc1 (centres undefined)	1%	21*	8%	0%	28	6%
O=C(CSc1nnc(-c2ccccc2Cl)o1)N1CCOCC1	6%	36*	-9%	-16%	93*	1%
CC(/C=N/N1CCN(c2ccccc2)CC1)=C\c1ccco1	1%	44*	?	-23%	37	13µM*
Nc1nonc1C(=Nc1ccccc1)NO	14%	1	-2%	2%	-2	-1%
O=C(Cc1ccccc1)NS(=O)(=O)c1ccccc1	·	·	5%	10%	·	·
COc1cccc(OCc2nc(-c3cccc([N+](=O)[O-])c3)no2)c1	1%	25*	1%	-15%	46	1%
O=C(Nc1cc(Cl)ccc1C(=O)O)c1ccc(CN2C(=O)c3ccccc3C2=O)cc1	·	·	-1%	18%	·	·
Cc1c(C)n(Cc2ccc(F)cc2)c2ccc(C(=O)NCCCN3CCOCC3)cc12	3%	-5	3%	5%	-4	1%
Cc1nn(-c2ccc(N3CCCCC3)nn2)c(C)c1CCC(=O)Nc1cccc(F)c1	30%	44*	1%	-7%	84*	1%
CCCCOC(=O)Nc1nc2ccccc2s1	7%	26*	-8%	15%	69*	-4%
COc1ccc(C(=O)Nn2c(SCc3ccc([N+](=O)[O-])cc3)nc3ccccc3c2=O)cc1	9%	25*	2%	29%	82*	-1%
COc1cccc(NC(=O)C(=O)NCCc2csc(-c3ccc(C(F)(F)F)cc3)n2)c1	·	·	0%	·	·	·
COc1ccc(-c2nn(-c3ccccc3)cc2/C=N/Nc2ccc(Cl)c(C(=O)O)c2)cc1OC	-3%	19*	-4%	-6%	72*	8%
O=C(Cc1ccccc1)Nc1nc2ccccc2[nH]1	-3%	26*	5%	2%	79*	0%
CC(/C=C/c1ccc2c(c1)OCO2)=N\NC(=O)C(O)c1ccccc1 (centres undefined)	0%	6	0%	4%	10	-5%
Cc1ccc(C(=O)CSc2nnc(-c3ccco3)n2Cc2ccccc2)cc1	-8%	22*	?	-22%	90	3%
O=C1CSC(=S)N1/N=C/c1ccc(O)c(O)c1O	7.9µM*	2	?	-16%	15	-21%
COc1ccc2oc(=N)c(C(=O)Nc3ccccc3Cl)cc2c1	1%	39*	8%	-3%	49*	0%
CCOc1ccc2nc(NC(=O)COC)sc2c1	-4%	34*	0%	-3%	114	0%
SMILES	Giardia FBPA inh	CHX counter	Tb PYK inh	RE007 growth inh	Shiga toxin inh	LmPK inhibitor
Cc1ccc(OCc2nc(-c3ccccc3)no2)c(C)c1	0%	36*	-7%	-12%	98*	-8%
CCOC(=O)c1cc(-c2ccc(F)cc2)n(CCC(=O)Nc2ccccc2OC)c1C	·	·	8%[15.4 µM]	·	·	·
COc1ccc(OC)c(CN(CCN2CCOCC2)C(=O)Nc2ccccc2)c1	2%	9	3%	-2%	43*	-4%
CCCSc1nc(NCc2ccco2)c2c3c(sc2n1)COC(C)(C)C3	-13%	26	-6%	-4%	46*	5%
CCCCOC(=O)c1ccc(-n2nnc3c(sc4nc(C)cc(C)c43)c2=O)cc1	·	·	-2%	·	·	·
O=C(Cc1ccccc1[N+](=O)[O-])c1ccc2c(c1)OCO2	·	·	-6%	15%	·	·
CCOc1ccc2c(c1)ncn2Cc1ccccc1	7%	24*	2%	-6%	108*	-2%[11.5 µM]
CCCN(CC1CCCO1)C(=O)c1cc(COc2ccc(F)cc2F)on1 (centres undefined)	-1%	8	1%	5%	22	4%
Clc1cccc(Cl)c1Cn1cnc2c(NCc3ccco3)ncnc21	9%	-6	-7%	-7%	-19	3%
Cc1ccc(Nc2nc3ccccc3s2)c(C)c1	-18%	47*	-6%	?	94*	-8%
Cc1cc(C(=O)COC(=O)c2cccc(S(=O)(=O)N(C)C)c2)c(C)n1CC1CCCO1 (centres undefined)	·	·	-12%	14%	·	·
N/C(Cc1ccc(Cl)cc1)=N\OC(=O)c1cccc2ccccc12	8%	23*	-25%	?	37	5%
CSc1nc2c(cnn2-c2ccccc2)c(=O)n1N	0%	28*	-4%	7%	91*	-6%
Cn1cc(-c2coc3c(C(=O)NCc4cccs4)cccc23)cn1	·	·	4%	-3%	·	·
COc1ccc(CN=CC2=C(O)CC(C)(C)CC2=O)cc1	-1%	23*	6%	-4%	40	8%
COc1ccc(NC(=O)c2nc3ccccc3s2)cc1	-22%	91*	-12%	-30%	25*	16µM*
Cc1ccc(NC(=O)c2ccc3nc[nH]c3c2)c(O)c1	-1%	33*	0%	6%	74*	2%
Cc1ccc(-n2c(C)cc(C(=O)CSc3nnnn3C)c2C)cc1	-26%	53*	-3%	-4%	66*	-22%
COC(=O)c1ccc(NC(=O)C(OC)c2ccccc2)cc1 (centres undefined)	-1%	17*	-2%	-2%	22	-1%
C/C=C/c1ccc2c(c1)O[C@H](CN(C)CC1CCOCC1)[C@@H](C)CN([C@H](C)CO)S2(=O)=O	·	·	6%	2%	·	·
O=C(Nc1ccc(-c2ccccc2)cc1)c1ccco1	4%	2	9%	1%	-3	0%

Assay outcomes: PubChem BioAssay, National Center for Advancing Translational Sciences (NCATS)
